Molecules are shown by their SMILES. Several values for one entry are separate records, joined by “and”; a condition that tells them apart may be missing. Equal entries are not always repeated. Inconclusive results are not listed. Activity calls are given as the source filed them. Unless noted, the call rests on the fitted dose curve; in most records, active means well fitted curve in the direction sought with a large enough effect; inconclusive means small, poorly fitted or top-dose-only effect, or another doubt; inactive means no such curve, though single readings can be large; an effect the other way counts as inactive or inconclusive.

Assay [1] is described as follows: Cell Viability - Jurkat (AID 426;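 active means dose-dependent loss of cell ATP signal giving a full or clear fitted curve, ranked by lower potency value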; further: potency means the concentration at half of the fitted maximal effect). The conditions noted are these: qHTS. An outline of the steps: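 Cytotoxicity was scored as loss of cellular ATP, measured by luciferase-based luminescence, in Jurkat clone E6-1 cells after 40 h compound treatment; tamoxifen and doxorubicin served as positive controls.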
On the technique in general: In qHTS, concentration-response curves come from the screen itself.

A short description of assay [2]: Cell Viability - Hek293 (AID 427;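 active means compounds whose dose-response curve shows a full or clear partial loss of cell viability, called from curve shape rather than a numeric limit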;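 further: potency means the concentration at half of the fitted maximal effect; cells exposed to compound for 40 hours at 37 °C before reading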). The following applies: qHTS. An outline of the steps:
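HEK293 cells in complete medium were exposed to compound for 40 hr at 37 °C, then cellular ATP was read by CellTiter-Glo luminescence. Data were normalized to DMSO (basal) and 100 uM tamoxifen (100% inhibition), and AC50 came from Hill fits.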

Assay [3] in a line: Cell Viability - SK-N-SH (AID 435; calls by dose curve;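 further: potency means the concentration at half of the fitted maximal effect; compound exposure lasted 40 h at 37 °C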). The following applies: SK-N-SH neuroblastoma cell viability qHTS. An outline of the steps:
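Cells seeded at 1500 per well and incubated 5 hr at 37 °C. Compound added, then 40 hr at 37 °C. CellTiter-Glo added, 20 min at room temperature, luminescence read.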

The nature of assay [4]: Cellular Toxicity (caspase-3) Jurkat (AID 655).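 Further: cells exposed to compound for 16 h at 37 °C before reading.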 The following applies: Jurkat caspase-3 activation, luminescence; caspase-3 activation: at 92.2 µM (top of the series), DMSO = 0%, tamoxifen = 100%. A digest of the protocol: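 Caspase 3/7 activation is scored as increased luminescence in Jurkat cells cultured with compound for 16 hours in complete medium. AC50 values come from Hill fits of qHTS concentration-response data normalized to DMSO and 100 uM tamoxifen controls.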

A short description of assay [5]: Cell Viability - LYMP2-004 (AID 966).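 Further: plate controls were DMSO only for no effect and tetraoctylammonium bromide control for full effect; nearly all actives have a fitted effect of over 65% in size.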 The conditions noted are these: LYMP2-004 lymphoblastoid cell viability, qHTS; series mostly up to 92.2 µM. A digest of the protocol: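 Viable-cell number estimated from ATP luminescence (CellTiter-Glo) in 2500 human lymphoblastoid cells/well after 24 hr at 37 C with compound. AC50 fitted to the standard Hill equation.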
Assay [6] is described as follows: Cell Viability - LYMP2-015 (AID 971).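 Further: 0% = DMSO only and full effect = 92 µM tetraoctylammonium bromide; nearly all actives have a fitted effect of over 55% in size.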 The following applies: LYMP2-015 lymphoblastoid cell viability; series mostly up to 92.2 µM. An outline of the steps:
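AC50 values reflect Hill-model fits of ATP-based luminescence (CellTiter-Glo) from a human lymphoblastoid line, 2500 cells/well, treated 24 hr at 37 C.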

A short description of assay [7]: Cell Viability - LYMP2-019 (AID 973).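 Further: cells exposed to compound for 24 h at 37 °C; 0% = DMSO alone and full effect = 92 µM tetraoctylammonium bromide; nearly all actives have a fitted effect of over 55% in size.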 The following applies: LYMP2-019 lymphoblastoid cell line viability; series mostly up to 92.2 µM. A digest of the protocol: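 AC50 values come from Hill-equation modelling of qHTS concentration-response curves, where viability is measured as luciferase-based ATP luminescence in the lymphoblastoid line after 24 hr compound exposure in complete culture medium.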

Assay [8] can be described thus: Cell Viability - LYMP2-021 (AID 974).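 Further: compound exposure lasts 24 hours at 37 °C; on the % scale 0 is the no-effect control and ±100 the full control effect; nearly all actives have a fitted effect of over 55% in size.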 The conditions noted are these: LYMP2-021 lymphoblastoid cells viability; series mostly up to 92.2 µM. An outline of the steps: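 In qHTS format, compounds are tested against 2500 lymphoblastoid cells per well for 24 h; viable cell number is inferred from ATP-driven luciferase light, and Hill-equation fitting yields AC50 values.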

A short description of assay [9]: Cell Viability - LYMP2-025 (AID 976).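 Further: cells exposed to compound for 24 h at 37 °C; plate controls were DMSO only for no effect and tetraoctylammonium bromide control for full effect.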 The conditions noted are these: LYMP2-025 lymphoblastoid cell viability; series mostly up to 92.2 µM. A digest of the protocol: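 Luminescent ATP readout after 24 hr treatment of a human lymphoblastoid line (LYMP2-025, 2500 cells/well, 37 C). Reagent developed 30 min at room temperature; AC50 fitted with the Hill equation.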

Assay [10] can be described thus: Cell Viability - LYMP2-006 (AID 978).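 Further: cells exposed to compound for 24 hours; on the % scale 0 is the no-effect control and ±100 the full control effect; nearly all actives have a fitted effect of over 60% in size.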 The following applies: LYMP2-006 lymphoblastoid cell viability, qHTS; series mostly up to 92.2 µM. A digest of the protocol: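 Concentration-dependent loss of intracellular ATP in a human lymphoblastoid line after 24 hr treatment at 37 C was measured by CellTiter-Glo luminescence, with AC50 values obtained from standard Hill-equation modelling.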

Assay [11] in a line: Cell Viability - LYMP2-007 (AID 979).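 Further: cells exposed to compound for 24 h before reading; 0% = DMSO only and the negative end = 92 µM tetraoctylammonium bromide; nearly all actives have a fitted effect of over 60% in size.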 The conditions noted are these: LYMP2-007 lymphoblastoid cell viability; series mostly up to 92.2 µM. A digest of the protocol:
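Measured via luciferase-based ATP quantitation: lymphoblastoid cells, 24 hr compound exposure at 37 C, AC50 from Hill fits.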

Assay [12] in a line: Cell Viability - LYMP2-008 (AID 980).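 Further: cells exposed to compound for 24 h at 37 °C; on the % scale 0 is the no-effect control and ±100 the full control effect; nearly all actives have a fitted effect of over 60% in size.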 The following applies: LYMP2-008 lymphoblastoid cell viability, qHTS; series mostly up to 92.2 µM. An outline of the steps:
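Measured: ATP-dependent luminescence, proportional to viable cell number, in human lymphoblastoid cells treated 24 hr with compound in complete culture medium. Values are AC50s from Hill-equation modelling of qHTS titrations.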

The nature of assay [13]: Cell Viability - LYMP2-014 (AID 983).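 Further: cells exposed to compound for 24 h at 37 °C; plate controls were DMSO only for no effect and 92 µM tetraoctylammonium bromide for full effect; nearly all actives have a fitted effect of over 50% in size.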 The conditions noted are these: LYMP2-014 lymphoblastoid cells, viability qHTS; series mostly up to 92.2 µM. A digest of the protocol:
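Quantitative HTS in lymphoblastoid cells: 24 hr compound exposure, then CellTiter-Glo ATP luminescence. Positive control was tetraoctylammonium bromide, 6.4pM to 92 uM.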

Assay [14] can be described thus: Cell Viability - LYMP2-018 (AID 985).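 Further: plate controls were DMSO only for no effect and tetraoctylammonium bromide at 92 µM for full effect; nearly all actives have a fitted effect of over 50% in size.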 The following applies: LYMP2-018 lymphoblastoid cells, viability (qHTS); series mostly up to 92.2 µM. An outline of the steps:
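In this qHTS viability assay, cells are treated for 24 hr and cellular ATP is quantified by luciferase-based luminescence, with tetraoctylammonium bromide as positive control.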

Assay [15] is described as follows: Cell Viability - LYMP2-020 (AID 986).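 Further: cells exposed to compound for 24 h at 37 °C; plate controls were DMSO only for no effect and tetraoctylammonium bromide at 92 µM for full effect; nearly all actives have a fitted effect of over 55% in size.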 The conditions noted are these: series mostly up to 92.2 µM. A digest of the protocol:
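Cells at 2500 per well receive a 24 hr compound exposure at 37 C. Viability is measured as ATP-dependent luciferase luminescence, with AC50 modeled from qHTS concentration-response curves.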

The nature of assay [16]: Cell Viability - LYMP1-002 - Assay at 40 hr (AID 994).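 Further: 0% = DMSO only and full inhibition = 92 µM tetraoctylammonium bromide; nearly all actives have a fitted effect of over 60% in size.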 The conditions noted are these: LYMP1-002 lymphoblastoid cell viability; series mostly up to 92.2 µM. A digest of the protocol: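 Concentration-dependent ATP loss after 40 hr treatment at 37 C defined toxicity; AC50 values were obtained by fitting the standard Hill equation.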
A short description of assay [17]: qHTS assay for small molecule antagonists of retinoid X receptor alpha signaling (AID 588546).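 Further: cells stimulated with 9-cis-retinoic acid as agonist; on the % scale 0 is the no-effect control and ±100 the full control effect.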 The conditions noted are these: HEK293T RXRa-UAS-bla, beta-lactamase ratio, antagonist mode; measured here: W530 green channel, cytotoxicity proxy. An outline of the steps: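 Beta-lactamase reporter inhibition, read as CCF4 fluorescence ratio (ex 405, em 460/530 nm) after 2 h at RT. HEK293T UAS-bla cells, 2500/well, were stimulated with 9-cis-RA at 500 or 100 nM final alongside test compound for 18 h at 37 C.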

Assay [18] deals with Voltage-gated inwardly rectifying potassium channel KCNH2 (Homo sapiens) (UniProt Q12809). In words: qHTS Assay for Small Molecule Inhibitors of the Human hERG Channel Activity (AID 588834).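 Further: U2OS cells transduced with hERG by BacMam; top concentration of the series differs between compounds; on the % scale 0 is the no-effect control and ±100 the full control effect; lower thallium flux fluorescence means stronger hERG block; nearly all actives have a fitted effect of over 50% in size.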 The conditions noted are these: U2OS BacMam hERG, FluxOR thallium flux fluorescence; series mostly up to 92.2 µM. An outline of the steps:
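Cells were infected with hERG-BacMam virus for 4 hrs at room temperature, grown overnight, then seeded at 2000/well. After dye loading and roughly 10 min compound treatment, thallium influx was triggered and fluorescence recorded.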

Assay [19] in a line: qHTS assay for small molecule agonists of the antioxidant response element (ARE) signaling pathway measured by Nrf2-dependant transcriptional activity - cell viability counter screen (AID 720653; active means well fitted curve in the direction sought with a large enough effect in the repeat runs; an effect the other way counts as inactive or inconclusive; further: on the % scale 0 is the no-effect control and ±100 the full control effect). The conditions noted are these: ARE-bla HepG2 viability, CellTiter-Glo ATP luminescence, 16 h; stronger effect = lower value. A digest of the protocol:
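ARE-bla HepG2 cells (2,000/well) rested 5 hrs at 37C/5% CO2, then exposed to compounds in DMSO for 16 hrs. Viability was read in the same wells as intracellular ATP by luminescence, 30 min at room temperature after reagent addition.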

Chain of Voltage-gated inwardly rectifying potassium channel KCNH2 (Homo sapiens) (Q12809 whole entry, looked up): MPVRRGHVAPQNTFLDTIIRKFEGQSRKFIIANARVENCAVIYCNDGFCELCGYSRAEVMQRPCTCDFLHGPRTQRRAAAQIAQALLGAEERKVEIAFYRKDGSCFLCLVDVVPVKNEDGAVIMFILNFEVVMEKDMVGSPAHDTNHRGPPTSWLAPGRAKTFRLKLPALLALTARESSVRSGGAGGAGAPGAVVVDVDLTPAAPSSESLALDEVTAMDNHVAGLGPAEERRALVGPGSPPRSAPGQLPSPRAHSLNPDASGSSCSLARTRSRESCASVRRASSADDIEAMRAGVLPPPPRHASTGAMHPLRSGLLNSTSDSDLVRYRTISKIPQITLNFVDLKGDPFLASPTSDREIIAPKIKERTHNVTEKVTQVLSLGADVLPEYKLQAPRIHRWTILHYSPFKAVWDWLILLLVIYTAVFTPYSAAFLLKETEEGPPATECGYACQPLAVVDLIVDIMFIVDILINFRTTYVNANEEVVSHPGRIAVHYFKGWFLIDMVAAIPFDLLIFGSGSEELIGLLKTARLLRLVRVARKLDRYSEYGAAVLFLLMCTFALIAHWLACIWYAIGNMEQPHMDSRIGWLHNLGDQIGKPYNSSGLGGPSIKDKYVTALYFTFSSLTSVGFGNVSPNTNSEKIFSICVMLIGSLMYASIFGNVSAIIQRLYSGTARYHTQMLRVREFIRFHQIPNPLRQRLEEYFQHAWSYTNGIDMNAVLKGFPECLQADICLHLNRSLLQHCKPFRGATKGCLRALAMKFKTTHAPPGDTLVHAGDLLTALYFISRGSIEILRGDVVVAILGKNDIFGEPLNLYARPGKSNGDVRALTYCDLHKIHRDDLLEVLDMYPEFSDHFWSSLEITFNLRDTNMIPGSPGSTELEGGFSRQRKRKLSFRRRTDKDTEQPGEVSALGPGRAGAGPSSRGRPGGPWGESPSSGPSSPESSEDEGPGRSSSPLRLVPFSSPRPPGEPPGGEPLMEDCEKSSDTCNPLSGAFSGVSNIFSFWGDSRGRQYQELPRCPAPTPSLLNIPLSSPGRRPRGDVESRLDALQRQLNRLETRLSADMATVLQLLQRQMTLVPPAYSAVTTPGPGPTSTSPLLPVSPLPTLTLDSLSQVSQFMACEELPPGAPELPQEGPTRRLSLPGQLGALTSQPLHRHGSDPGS

Take `ClCCOCCCl`: the Potency in assay [1], in assay [2] and in assay [3] was > 92 µM (inactive) in each case. In addition, in assay [4], the caspase-3 activation was -0.264% (inactive). Further, the Potency entry in assay [5], in [6], in [7], in assay [8], in assay [9] and in assay [10] was “inactive” each time. For the same molecule, the Potency result in assay [11], in assay [12], in assay [13], in assay [14], in assay [15] and in [16] was “inactive” in each case. Further, in assay [18], the Potency result was “inactive”. Moreover, the max response in assay [17] is 8.9%; in [19] it was -1.62% (inactive).
As for `O=S(=O)(Cl)c1ccccc1`, the Potency in assay [1], in assay [2] and in [3] was > 92 µM (inactive) in each case. The caspase-3 activation in assay [4] was 0.656% (inactive). Moreover, the Potency entry in assay [5], in assay [6], in assay [7], in assay [8], in [9] and in [10] was “inactive” in each case. Besides, the Potency result in assay [11], in assay [12], in [13], in assay [14], in assay [15] and in assay [16] was “inactive” throughout. Moreover, in assay [18], the Potency result was “inactive”. The max response in [17] was 25.3% and -4.13%; in assay [19] it was 9.62% (inactive) and -3.03% (inactive).
As to `N#CC(Cl)(Cl)Cl`, the Potency in [2] and in [3] was > 92 µM (inactive) throughout. Besides, the Potency result in assay [5], in assay [6], in [7], in assay [8], in [9] and in assay [10] was “inactive” each time. For the same molecule, the Potency result in assay [11], in assay [12], in [13], in assay [14], in assay [15] and in [16] was “inactive” each time. For the same molecule, the Potency entry in assay [18] is “inactive”. Besides, the max response in [17] is -17.2%; in [19], 1.54% (inactive).
As to `C=CCOCC1CO1` (stereo not given), the Potency in [1], in [2] and in assay [3] was > 92 µM (inactive) each time. In addition, the caspase-3 activation in assay [4] was -0.0286% (inactive). Moreover, the Potency result in [5], in [6], in assay [7], in assay [8], in [9] and in assay [10] was “inactive” each time. Besides, the Potency result in assay [11], in assay [12], in assay [13], in [14], in assay [15] and in assay [16] was “inactive” in each case. In assay [18], the Potency result is “inactive”. Also, in [17], the max response is 2.33%.
Consider `ClP(Cl)(Cl)(Cl)Cl`, for which the Potency in assay [1], in [2] and in assay [3] was > 92 µM (inactive) each time. In assay [4], the caspase-3 activation is 0.993% (inactive). Besides, the Potency result in assay [5], in assay [6], in [7], in assay [8], in assay [9] and in [10] was “inactive” in each case. The Potency result in [11], in [12], in assay [13], in assay [14], in [15] and in [16] was “inactive” in each case. Besides, the Potency entry in [18] was “inactive”. For the same molecule, the max response was 4.58% in [17] and -1.82% (inactive) in assay [19].
`CC12CC1(C)C(=O)N(c1cc(Cl)cc(Cl)c1)C2=O` (stereo not given): the Potency in assay [1], in [2] and in [3] was > 92 µM (inactive) in each case. In [4], the caspase-3 activation was -1.16% (inactive). The Potency result in [5], in assay [6], in [7], in assay [8], in assay [9] and in assay [10] was “inactive” in each case. Besides, the Potency result in assay [11], in assay [12], in assay [13], in assay [14], in [15] and in [16] was “inactive” each time. The Potency entry in assay [18] is “inactive”. The max response in [17] is 4.78%; in assay [19], -1.37% (inactive) and -4.13% (inactive).
As for `CCN(CC)CCO`, the Potency in assay [1], in [2] and in [3] was > 92 µM (inactive) each time. Further, in assay [4], the caspase-3 activation is 2.76% (inactive). The Potency result in [5], in [6], in assay [7], in [8], in [9] and in [10] was “inactive” throughout. Further, the Potency result in assay [11], in assay [12], in [13], in [14], in assay [15] and in assay [16] was “inactive” throughout. For the same molecule, the Potency result in assay [18] was “inactive”. The max response is 3.45% in assay [17] and -6.79% (inactive) in [19].

For the origin of these results see PubChem BioAssay (NCATS).
